Among all 290,000 compounds or so, about 3,000 (1%) were called active. The full list was thinned out, with actives kept by preference. Unmarked numbers belong to inactive results. Cut-off read from the data, not from the text of the source: active = inhibition mostly above about 36% (no sharp cut-off); inactive = mostly below about 34%.

A short description of this experiment: inhibition of NOD1-driven NF-kB reporter – cell-based, luminescence, uHTS, primary screen (AID 1578).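 Note: HEK-293T reporter cells stimulated with the NOD1 agonist gamma-tri-DAP.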 The conditions noted are these: NOD1-driven NF-kB luciferase reporter cells, at 4 µM, hits give high values. Background: Reporter assays use an easily measured gene product as a stand-in for the process of interest.
In the case of `Cc1cccc(N(CC(=O)NC2CCCCC2)C(=O)CCCC(=O)Nc2ccccn2)c1`, the inhibition (in general, the drop in the measured response relative to a control, in per cent) is -26.2%.
For `CC(C)OC(=O)CC(=O)CSc1nc2c(cc1C#N)CCCCCC2`, the inhibition is -24.1%.
To `CCOC(=O)c1[nH]c(C)c(C(=O)OCC)c1C` belongs -5.4%.
Consider `COc1cc(/C=N/Nc2cccc3cccnc23)cc(OC)c1O`, for which the inhibition was 50.8% (active).
To `CS(=O)(=O)N(CCC#N)Cc1ccc(C=O)o1` belongs -32.9%; to `Cc1ccnc(NC(=O)Nc2cccc(F)c2)n1`, -65.5%.
As for `CCN(CC)C(=O)c1ccc(-c2nnc(Nc3ccc(C(=O)N(C)C)cc3)c3ccccc23)cc1`, the figure is 37.7%; as for `Cc1ccc2c(c1)c(=O)c1c3n2CCN(C(=O)CCl)C3CC1` (stereo not drawn), 105% (active); as for `CC(C)(C)C(=O)NC(CC(=O)O)c1ccccc1` (stereo not drawn), -18.6%.
To `CC(=O)c1cccc(NC(=O)CNC(=O)Cc2ccccc2)c1` belongs 19.8%; to `Cc1cc(C)c2c(N)c(C(=O)c3ccc(Cl)cc3)sc2n1`, 6.3%.
For `Nc1ccc(-c2nc3ccc(N)cc3s2)cc1`, the inhibition was -7.4%.
`Cc1ccc(S(=O)(=O)C(C#N)c2nc3ccccc3nc2OCCO)cc1` (stereo not drawn): the inhibition was -27.7%.
To `Cc1nnc2sc(SCC(=O)Nc3nccs3)nn2c1=O` belongs -2.3%.
As for `CNC(=O)C1CCN(S(=O)(=O)c2c(C)noc2/C=C/N(C)C)CC1`, the figure is -22.5%.
On to `Cc1cc(CN(C)C(=O)c2cc(COc3ccc4ncccc4c3)on2)on1`, for which the inhibition was 13.2%.
Consider `CCOc1cc(C(c2c(C)[nH][nH]c2=O)c2c(C)[nH][nH]c2=O)cc(Cl)c1O`, for which the inhibition was 7.7%.
As for `CCOC(=O)Cc1nn(C(C)C)c(=O)c2ccccc12`, the figure is -21.4%.
To `CCOc1ccc(-c2nnc3n2N=C(c2ccc(OC)cc2)CS3)cc1` belongs 4.9%.
As to `COc1ccc(C)cc1NS(=O)(=O)c1ccc(-c2cnc(C3CC3)o2)cc1`, the inhibition was 25.1%.
As for `Cc1cc(C)c2nc(NC(=O)c3ccc([N+](=O)[O-])o3)sc2c1`, the figure is 37.8%.
As for `Cc1ccc(S(=O)(=O)NC(C)(C)CSc2nnc(Nc3ccccc3)s2)cc1`, the figure is 64.7% (active); as for `CCOC(=O)CN1C(=O)S/C(=C\c2ccc3c(c2)OCO3)C1=O`, 16.9%; as for `COc1ccc(Cc2nnc(NC(=O)C(C)(C)C)s2)cc1`, -7.8%.
To `Cc1ccc(CNC(=O)Nc2ccc(OC(F)(F)F)cc2)n1C` belongs -21.3%; to `CC1CCCN1CC#CC(O)(c1ccccc1)c1ccccc1` (stereo not drawn), 0.2%; to `O=C1NC(=S)N/C1=C\c1cccnc1`, 33.9% (active).
As to `O=C(/C=C/c1ccc(OCc2ccccc2)c(OCc2ccccc2)c1)c1cccnc1`, the inhibition is 87.9% (active).
As for `Cc1ccc(OCC(=O)Nc2ccc(N3CCN(C(=O)c4ccco4)CC3)cc2)cc1C`, the figure is -9.9%; as for `N#CN=C(c1ccccc1)c1ccccc1`, -20.8%; as for `COc1ccc2nc(C)cc(SCC(=O)NNC(=O)COc3ccccc3)c2c1`, 9.9%.
For the compound `CCOC(=O)N1CCN(C(=O)C2CCN(Cc3ccc(O)c(OCC)c3)CC2)CC1`, the inhibition is -15.5%.
As to `Cc1ccc2c(c1)sc1ncc(NC(=O)c3ccc(F)cc3)c(=O)n12`, the inhibition was -34.8%.
On to `CC(=O)/C(C(=N)N1CCN(c2cccc(Cl)c2)CC1)=C(\C)O`, for which the inhibition was 24.8%.
To `CC(=O)NNC(=O)CCn1c2c(c3ccccc31)CCCC2` belongs -2%.
To `CCOC(=O)c1c(CN2CCN(C)CC2)n(-c2ccccc2)c2cc(Br)c(O)cc12` belongs -4%; to `Oc1ccc(N=Nc2c(O)ccc3ccccc23)cc1`, 24%.
To `N#CC1=C(S)N(c2ccccc2)C(c2ccco2)NC1=O` (stereo not drawn) belongs 68.4% (active); to `O=c1/c(=C/c2ccccn2)sc2nc3ccccc3n12`, -98.1%.
Turning to `CNCc1cc(Cl)cc(OC)c1OC(C)C`, the inhibition was 44.6% (active).
With `NS(=O)(=O)c1ccc(N=Nc2ccc(O)c3ncccc23)cc1`, the inhibition was -6.1%.
As for `Cc1cc(S(=O)(=O)Nc2ccc(C(=O)NCC(C)(C)N3CCOCC3)cc2)ccc1F`, the figure is -4.6%.
To `COc1ccc(CN(C)C(=O)c2ccc(COc3ccccc3)cc2)c(OC)c1` belongs -11.1%; to `CN(CCCNC(=O)Cn1c(=O)c2cccn2c2ccccc21)Cc1ccccc1`, -17.1%.
To `Cc1nc(Cl)c(C(=O)NCc2ccccc2)c(C)c1[N+](=O)[O-]` belongs -6.1%; to `COC(=O)c1cnn(-c2ccc(Cl)cc2)c1/C=N/NC(N)=S`, 5.8%; to `Cc1ccc2c(Cl)cc(Cl)c(OCC(=O)NC(=O)NCc3ccco3)c2n1`, -16.8%.
For `CCNc1nc(NC(C)C)nc(Oc2ccc(OCCOc3ccc(C)cc3)nn2)n1`, the inhibition is -39.7%.
With `CSc1cccc(NC(=O)C(=O)NCc2ccccc2)c1`, the inhibition is -4.7%.
As for `CCN(CC(=O)NC(C)(C)C)C(=O)COc1c(Cl)cc(Cl)c2ccc(C)nc12`, the figure is 49.3% (active); as for `CCCCOc1ccc(CSc2nc(C)[nH]c2[N+](=O)[O-])cc1[N+](=O)[O-]`, 39.8% (active).
Regarding `COCCN(Cc1cc2cc(C)ccc2n2nnnc12)C(=S)Nc1ccccc1C`, the inhibition was 52.2% (active).
As for `CCOC(=O)/C(=C/c1ccc(OC(=O)c2ccccc2)cc1)C(C)=O`, the figure is -13.5%.
To `O=c1[nH]c(CSc2ncnc3sc(-c4ccccc4)cc23)nc2ccccc12` belongs 6.6%.
For `CC1c2ccccc2SC(CCCN(C)C)c2ccccc21` (stereo not drawn), the inhibition was 59.5% (active).
To `Cc1ccc2nsnc2c1S(=O)(=O)Nc1ccccc1C(=O)O` belongs -10.2%; to `CSCc1cc(N2CCOCC2)nc(SCc2ccc(Cl)c(Cl)c2)n1`, -11.4%.
To `CCOC(=O)c1cccc(NC(=O)/C=C/c2ccc3c(c2)OCO3)c1` belongs 98% (active); to `Cc1cc2c3c(c1)C1(C(=O)N3C(C)(C)CC2C)C(C#N)=C(N)OC2=C1C(=O)CC(C)(C)C2` (stereo not drawn), -22.2%; to `O=C(C/C=N\OCc1ccc(Cl)cc1Cl)Nc1ccccc1`, -17%.
To `Cc1cccc(Cn2c(C)nc3c(N)c(C)c(C)cc32)c1` belongs -13.6%; to `C#CC(=O)N(c1cc(OC)ccc1OC)C(C(=O)NC1CCCC1)c1cccs1` (stereo not drawn), -17.4%; to `Cc1nn(C)cc1CN1CCC(n2nccc2NC(=O)CCCc2ccccc2)CC1`, -26.7%.
For the compound `CN(C)Cc1c(O)ccc2c(-c3ccccc3)cc(=O)oc12`, the inhibition is -22%.
As for `COc1ccc(Nc2nc3ccccc3nc2NS(=O)(=O)c2cccs2)c(OC)c1`, the figure is 18%; as for `Nc1c(Cl)ncnc1N/N=C/c1ccnc2ccccc12`, 8.6%; as for `CC[n+]1ccc(/C=C/c2c[nH]c3ccccc23)cc1`, 3.8%.
As for `COc1cc(NC(=O)c2ccccc2)c(OC)cc1Cl`, the figure is -16.7%.
To `CCn1c(Cl)c(C=O)s/c1=N\S(=O)(=O)c1ccccc1` belongs 34% (active).
As to `O=C(CCS(=O)(=O)c1ccccc1)Nc1ccccc1N1CCOCC1`, the inhibition was -9%.
As for `CCOC(=O)N1CCN(C(=O)c2ccc(CSc3ccc(Cl)cc3)cc2)CC1`, the figure is 62.9% (active); as for `CC(Sc1nnc(N)s1)C(=O)Nc1ccc(N2CCOCC2)cc1` (stereo not drawn), -20.5%; as for `COC(=O)C1C2C=CC3(CN(CCc4ccccc4)C(=O)C13)O2` (stereo not drawn), -14.5%.
As for `COc1ccccc1CNC(=O)c1cc(C(=O)CC(C)C)c[nH]1`, the figure is -11%; as for `CCOC(=O)C1=C(C)N=c2s/c(=C\c3ccc(O)c([N+](=O)[O-])c3)c(=O)n2C1c1ccccc1OC` (stereo not drawn), 8.4%; as for `CN(Cc1cccs1)c1ncnc2sccc12`, 46.8% (active).
As for `Cc1onc(-c2c(F)cccc2Cl)c1C(=O)NC(=S)NC1CCS(=O)(=O)C1` (stereo not drawn), the figure is -19.3%; as for `CCOC(=O)c1ccc(NC(=S)NCCc2ccccc2F)cc1`, -22.7%; as for `Cc1cc(-c2ccc(C(C)C)c(S(=O)(=O)NCCN3CCC(C)CC3)c2)on1`, -17.2%.
As to `COc1ccc(C(=O)NNC(=O)CN2CCC(n3nnc4cc(C)ccc43)CC2)cc1`, the inhibition was -14.9%.
As to `CCC1=Nc2cc(C(=O)NCC3CCCO3)ccc2Sc2ccc(Br)cc21` (stereo not drawn), the inhibition is 51.7% (active).
As for `COc1ccc(S(=O)(=O)NNC(=O)C2CC(c3cccnc3)=NO2)cc1` (stereo not drawn), the figure is -24.9%; as for `CCNS(=O)(=O)c1ccc2c(c1)NCC2`, -16.1%.
As for `C#CCn1cc(/C=N/NC(=O)c2cc3ccccc3o2)c2ccccc21`, the figure is -7.9%; as for `O=C(c1cc(-c2ccccc2)n[nH]1)N1CCc2c([nH]c3ccccc23)C1c1ccccn1` (stereo not drawn), -14.3%; as for `Cc1ccc(S(=O)(=O)N[C@@H](Cc2ccccc2)C(=O)CCl)cc1`, 87.7% (active).
As for `Cc1cccnc1NC(=O)c1cccc(S(=O)(=O)N2CCCc3ccccc32)c1`, the figure is -13%.
As for `Cc1ccc(CNC(=O)/C=C/c2ccc(Br)o2)cc1`, the inhibition was -7.4%.
Regarding `CCNC(=O)Nc1cc2nc(C)n(Cc3ccc(Br)cc3)c2nc1C`, the inhibition is 24.1%.
As for `Nc1nnc(/C=C/c2ccccc2)s1`, the figure is -41.9%; as for `Cc1ccc(OCCSCc2nnc(NC(=O)Nc3cccc(Cl)c3)s2)cc1`, 13.6%; as for `O=c1c2cnn(-c3ccccc3)c2nc(-c2cccs2)n1-c1cccc(Cl)c1`, -3.1%.
As for `CC(=O)NC(CC(=O)Oc1ccc(C)cc1Br)c1ccccc1` (stereo not drawn), the figure is -28.4%; as for `CC1CCCC(C)N1C(=O)c1cccc2c1-c1ccccc1/C2=N/O` (stereo not drawn), 75.8% (active); as for `Cc1ccc2oc(-c3ccc(NC(=O)c4cccnc4)cc3)nc2c1`, -27.5%.
Turning to `COc1ccc(CC(=O)Nc2ncc([N+](=O)[O-])s2)cc1OC`, the inhibition was -65%.
As for `CC(C)[C@@H](N)C(=O)N/N=C/c1ccc2ncccc2c1`, the figure is -2%; as for `CCOC(=O)N1CCN(C(=O)c2cn(C)c3ccc(S(=O)(=O)N4CCOCC4)cc3c2=O)CC1`, -11%.
To `CCN(CC)c1c([N+](=O)[O-])c(=O)n(CC)c2ccccc12` belongs -5.5%.
To `O=C(O)c1cccc(Nc2ccnc(Nc3cccc(C(=O)O)c3)n2)c1` belongs 38.5% (active).
Regarding `CC(C)NC(=O)CC(=O)N/N=C\c1ccccc1C(=O)O`, the inhibition is -33.7%.
As for `O=C(Cc1ccc(-c2ccccc2)cc1)NNC(=S)NCc1ccco1`, the figure is 41.4% (active); as for `COc1ccc(CCCC(=O)N/N=C/c2ccccc2OC)cc1`, -14.1%.

These data come from PubChem BioAssay AID1578 (Sanford-Burnham Center for Chemical Genomics, 2009).
